Bioassay records deposited in PubChem by National Center for Advancing Translational Sciences (NCATS).
DT40 TDP1 no CPT: qHTS for Inhibitors of human tyrosyl-DNA phosphodiesterase 1 (TDP1): qHTS in cells in absence of CPT | DT40 Tdp1-/- hTDP1 cells, no CPT, ATP luminescence, 48 h | Potency, µM (titrated, usually from 46.2 µM), hits mostly inhibitors | actives 15% (n = 420,000) | AID 686978, 2013; also: nearly all actives have a fitted effect of over 55% in size
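DT40 Tdp1-/-;hTDP1 cells, no CPT (DMSO vehicle only), 400 cells/well; compounds pin-transferred; ≥48 hr, 37 °C; CellTiter-Glo 30 min RT dark, luminescence read.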
IL1B secr inh: qHTS for Inhibitors of Inflammasome Signaling: IL-1-beta AlphaLISA Primary Screen; actives 4.7% (n = 360,000); AID 743279, 2014; activity change, % at 57.5 µM; THP-1 LPS/ATP IL-1B secretion, AlphaLISA, 16 h; stronger effect = lower value; in the data active = activity change below about -50%; inconclusive = mostly about -30% to -49%
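Secreted IL-1B measured by AlphaLISA bead assay after 16 h compound exposure of THP-1 cells; compounds (final up to 57.5 uM) added 1 h before LPS (250 ng/mL) and ATP (1.25 mM) stimulation; lower signal means less secretion.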
TDP1 cell CPT: qHTS for Inhibitors of human tyrosyl-DNA phosphodiesterase 1 (TDP1): qHTS in cells in presence of CPT | chicken DT40 Tdp1-/-;hTDP1 cells + 20 nM CPT, ATP luminescence, 48 h | Potency, µM (doses to about 46.2 µM), usual class: inhibitors | actives 12% (n = 420,000); also: nearly all actives have a fitted effect of over 55% in size
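Chicken DT40 Tdp1-/- cells stably complemented with human TDP1 were seeded at 400 cells/well in medium containing 20 nM camptothecin, exposed to pin-transferred compounds, and grown at 37 °C for at least 48 hr. Viability was read as ATP luminescence.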
ClpP mod: qHTS Assay for Activators of ClpP | purified B. subtilis ClpP, FRET peptide cleavage, 20 min | Potency, µM (doses to about 57.5 µM) | actives 1.9% (n = 340,000) | AID 651965, 2013; active = well fitted falling curve with a large enough effect; inconclusive = small, poorly fitted or top-dose-only effect; inactive = no such curve, though single readings can be large or run the other way; also: the source files actives as falling curves though it sought activators and does not explain the sign; nearly all actives have a fitted effect of over 65% in size
Target sequence (P80244 whole entry, looked up): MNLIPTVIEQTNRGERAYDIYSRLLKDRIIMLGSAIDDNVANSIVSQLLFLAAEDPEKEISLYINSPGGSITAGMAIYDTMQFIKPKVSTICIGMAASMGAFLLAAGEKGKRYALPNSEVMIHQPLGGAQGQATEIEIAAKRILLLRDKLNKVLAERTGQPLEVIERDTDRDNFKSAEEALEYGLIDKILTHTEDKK
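Buffer: 100 mM Tris/HCl pH8, 100 mM KCl, 0.05% low protease BSA, 2.5% glycerol, 0.01% Tween-20. ClpP 10 microg/mL final; 20 min RT; delta FRET normalized to ADEP and DMSO controls.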
D3 ag: qHTS of D3 Dopamine Receptor Agonist: qHTS. D3R DiscoveRx beta-arrestin cells, luminescence, 90 min. max activation, %. actives 0.58% (n = 410,000); in the data active = max activation above about 30%
Target sequence (P35462 whole entry, looked up): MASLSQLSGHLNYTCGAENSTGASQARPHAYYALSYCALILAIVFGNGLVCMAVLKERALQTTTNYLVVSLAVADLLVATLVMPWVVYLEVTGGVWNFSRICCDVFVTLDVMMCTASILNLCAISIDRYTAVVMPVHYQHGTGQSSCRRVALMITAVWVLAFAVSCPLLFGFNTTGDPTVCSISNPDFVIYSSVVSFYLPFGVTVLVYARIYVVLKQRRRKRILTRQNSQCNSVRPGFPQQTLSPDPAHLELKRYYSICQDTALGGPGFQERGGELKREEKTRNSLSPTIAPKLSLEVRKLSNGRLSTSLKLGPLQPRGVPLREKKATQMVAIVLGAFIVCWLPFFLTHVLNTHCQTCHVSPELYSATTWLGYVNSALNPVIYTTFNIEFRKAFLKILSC
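Agonist mode: compounds and dopamine controls were applied to plated cells for 90 min at 37 degrees C after an overnight attachment at 1500 cells/well. Luminescent read-out followed 30 - 60 minutes at room temperature with DiscoveRx detection reagent.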
DRD3 antagonist: qHTS of D3 Dopamine Receptor Antagonist: qHTS | D(3) dopamine receptor (Homo sapiens), P35462 | D3R cells, DiscoveRx beta-arrestin luminescence, antagonist mode; stronger effect = lower value | max response, negative = inhibition, % | actives 2.5% (n = 360,000); in the data active = max response below about -50%; inconclusive = no clear call, values can overlap the other calls
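Cells expressing the human receptor were seeded at 1500 cells/well, incubated overnight at 37 degrees C in 5% CO2, then exposed to library compounds with dopamine controls for 90 minutes at 37 degrees C before luminescent detection.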
A number is an active result; . = inactive; ? = inconclusive; / = no result shown; [ ] = another dose, or the depositor's remark. Sampled rows, rich in hits. Any-hit rate of the full collection: about 21%. Unless noted, calls follow the shape of the dose curve; as a rule, active = well fitted inhibition curve with a large enough effect; inconclusive = small, poorly fitted or top-dose-only effect; inactive = flat fitted curve, though single readings scatter.

SMILES	DT40 TDP1 no CPT	IL1B secr inh	TDP1 cell CPT	ClpP mod	D3 ag	DRD3 antagonist
O=Cc1c(-c2ccccc2)cc2oc3ccccc3cc1-2	13µM	.	?	.	.	.
CC(C)[C@H](NC(=O)c1ccccc1)C(=O)OCC(=O)c1ccc2c(c1)NC(=O)CO2	5.8µM	.	4.6µM	.	.	.
CC(C)[C@H](NC(=O)N1c2ccccc2NC(=O)[C@@H]1C(C)C)C(=O)N[C@H](Cc1ccccc1)C(=O)O	.	.	.	.	.	.
CC1=C(c2ccc(C)c(C)c2)S(=O)(=O)N=C1N1CCC(C(=O)N2CCC(C)CC2)CC1	6.5µM	/	?	.	.	/
Cc1ccccc1C(=O)NC(=S)N(C)CCc1ccccn1	.	.	.	/	.	.
O=C(CN1C(=O)c2cccnc2Oc2ccc(Cl)cc21)N1CCOCC1	.	.	.	.	.	.
COc1ccc(N(CC2CO2)S(=O)(=O)c2ccccc2)cc1 (stereo not drawn)	?	-69	?	/	.	.
Cc1ccc(NC(=O)C(=O)NCC(c2cccnc2)N2CCc3ccccc32)cc1Cl (stereo not drawn)	13µM	/	18µM	.	.	/
Cc1ccc(NC(=O)Cn2c(SCc3ccc(F)cc3)nc3cccnc32)cc1F	.	/	.	?	.	/
N#Cc1ccc(Oc2ccc(-c3cnc4ccccc4n3)cc2)cc1C#N	?	.	?	20µM	.	.
CCOC(=O)C1(CCOc2ccccc2)CCN(Cc2ccc3c(c2)OCCO3)CC1	?	-88	?	/	.	-56
CCOCCCn1c(=N)c(C(=O)NC2CCCC2)cc2c(=O)n3cccc(C)c3nc21	21µM	/	?	.	.	/
COc1ccc(CCC(=O)N2CCN(S(=O)(=O)c3ccc(OC)c([N+](=O)[O-])c3)CC2)cc1	?	.	?	.	.	.
Cc1nc2ccccn2c1-c1csc(Nc2cccc(O)c2)n1	1.64µM	-103.6	0.731µM	/	.	.
O=C(c1c(Cl)cccc1Cl)N1CCN(c2ccccn2)CC1	.	.	.	32µM	.	.
CC(C)CN(CCNC(=O)CN1C(=O)COc2ccc(S(=O)(=O)N3CCC(C)CC3)cc21)CC(C)C	?	.	?	.	.	.
CCN(c1ccccc1)S(=O)(=O)c1cc2c(cc1C)NC(=O)CO2	.	.	.	.	.	.
CC(=O)c1ccc(NC(=S)N2CCC(Cc3ccccc3)CC2)cc1	?	-79	.	.	.	.
CCC(C)n1c(=O)c2sccc2n2c(CCCC(=O)Nc3ccc(F)cc3)nnc12 (stereo not drawn)	?	/	?	.	.	/
O=C(NCc1ccccn1)c1nc(-c2cccs2)no1	.	.	.	.	.	.
CCCCn1nnnc1C(c1cc2ccccc2o1)N1CCN(c2ncccc2C#N)CC1 (stereo not drawn)	18µM	.	?	.	.	.
O=C(Nc1cccs1)Nc1ccc(F)cc1F	15µM	.	23µM	.	.	.
c1nc(NC2CCCCCC2)c2[nH]cnc2n1	23µM	.	10µM	.	.	.
CN(c1ccccc1)S(=O)(=O)c1cccc(C(=O)Nc2cccc(C(=O)NC3CC3)c2)c1	?	.	?	.	.	.
N#Cc1ccccc1S(=O)(=O)N1CCN(C(=O)C2CCCCC2)CC1	.	.	.	.	.	.
SMILES	DT40 TDP1 no CPT	IL1B secr inh	TDP1 cell CPT	ClpP mod	D3 ag	DRD3 antagonist
C=CCn1c(SCC(=O)Nc2c(C)n(C)n(-c3ccccc3)c2=O)nc2sc(C)c(-c3ccccc3)c2c1=O	?	.	29µM	.	.	.
CCn1c(SCC(=O)c2ccccc2)nc2c(c1=O)SC(C)C2 (stereo not drawn)	?	.	?	.	.	.
CC(C)C(=O)N1CCN(c2c(Cl)cccc2[N+](=O)[O-])CC1	?	.	.	.	.	.
COc1ccccc1N(CC1CO1)S(=O)(=O)c1ccccc1 (stereo not drawn)	?	.	?	/	.	.
O=C(Nc1nnc(SCc2ccccc2F)s1)C1=COCCO1	.	.	.	.	.	.
Nc1cc(=O)nc(SCC(=O)N2CCN(c3ccccc3)CC2)n1-c1ccc(F)cc1	.	.	.	.	.	.
CCCCN1C(=N)N([C@@H](C)CN2CCC[C@H]2CN2C(N)=NC[C@@H]2Cc2ccccc2)C[C@H]1[C@H](C)CC	?	.	?	.	.	.
O=C(c1ccc2c(c1)OCO2)N1CCOc2ccc(CN3CCC(Oc4cccnc4)CC3)cc2C1	.	/	.[9.04 µM]	/	/	/
CC1(C(=O)N2CCC(CC3CC(c4ccc(Cl)cc4)=NO3)(C(=O)NCC3CCCCC3)CC2)CC1 (stereo not drawn)	?	?	?	.	.	.
O=c1[nH]c(CNCc2cccnc2)nc2ccccc12	.	.	.	/	.	.
COCCN=C1N[C@@H](c2ccccc2)C(C(=O)OC)=C(C)N1Cc1ccccc1	23µM	.	?	.	.	.
CCOC(=O)c1cc(-c2ccccc2)n(-c2cccc(C(=O)Nc3cccc(F)c3)c2)c1C	?	/	.	.	.	/
CCOC(=O)C1CCN(C(=O)c2cc3sc(C)cc3n2C)CC1	.	/	.	.	.	/
Cc1ccc(-c2nc3ccc(C(=O)O)cc3nc2-c2ccc(C)cc2)cc1	?	.	?	?	.	.
O=C(c1ccc(Cl)c(Cl)c1)N1CCN(Cc2ccc3c(c2)OCO3)CC1	?	.	.	.	.	.
Cc1nc(-c2cccc(S(=O)(=O)N3CCC(C)CC3)c2)cs1	?	.	?	.	.	.
CCc1cc(C(=O)Nc2cnn(Cc3ccccc3C)c2)no1	?	/	?	.	.	/
Cc1ccc2nc(-c3cccc(N)c3)oc2c1	.	.	.	14µM	.	.
COC(=O)c1ccc(Cl)cc1NC(=O)N1CC2CCCN2c2ccccc21 (stereo not drawn)	?	/	?	.	.	/
COc1cc(C(=O)Nc2cccc(OCc3cc(=O)n4cc(C)sc4n3)c2)cc(OC)c1OC	.	/	.	.	.	/
O=C(/C=C/c1ccc(Cl)cc1)NC(=S)Nc1ccccc1C(=O)O	?	.	?	.	.	.
Cc1cc(C)nc(SCC(=O)NC2=NN=C(c3ccc(Br)cc3)CS2)n1	12.6µM	-82.9	12.6µM	.	.	.
CCOc1ccccc1NC(=O)c1cnccn1	.	-59	.	.	.	.
C[C@H](CO)N1C[C@H](C)[C@@H](CN(C)S(=O)(=O)c2ccc(F)cc2)Oc2ccc(NC(=O)C3CC3)cc2C1=O	.	.	.	.	.	.
COc1ccc(Nc2c(-c3ccc(OC)cc3)nc3cnccn23)cc1	?	.	?	.	.	.
COc1cc(-c2nnc(SCC(=O)N(Cc3ccccc3)C(C)(C)C)o2)cc(OC)c1OC	15µM	-56	13µM	.	.	.
